Experimental findings from PubChem BioAssay (EPA / NIEHS) are described below.

The nature of assay [1]: ATG_E_Box_CIS: Attagene CIS-FACTORIAL HepG2 Assay for human Enhancer Box (E-box) (AID 2282936). The conditions noted are these: HepG2 E-box cis-reporter transcription, actives raise or lower the signal. A digest of the protocol: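 In this cell-based setup, HepG2 cells bearing transfected promoter-driven reporter units were exposed to chemicals for 24 h; reporter transcripts were amplified, 6-FAM-labelled, cut with HpaI and sized by capillary electrophoresis.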

A short description of assay [2]: ATG_M_61_CIS: Attagene CIS-FACTORIAL HepG2 Assay for M61 Transcription Factor (Internal Marker) (AID 2282937). The note with it: HepG2 Attagene CIS-FACTORIAL M61 internal marker reporter; actives raise or lower the signal. A digest of the protocol: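 Transfect HepG2 with MRTUs; dose 24 h; isolate RNA; reverse-transcribe with DNase I treatment; PCR-amplify, FAM-label and cut with HpaI for 2 h at 37 C; resolve by CE. Bidirectional fitting against DMSO.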

Assay [3] in a line: ATG_EGR_CIS: Attagene CIS-FACTORIAL HepG2 Assay for human Early Growth Response 1 (EGR1) (AID 2282938). The note with it: HepG2 Attagene CIS-FACTORIAL EGR reporter mRNA; actives raise or lower the signal. The method, boiled down:
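After a 24 h treatment of transiently transfected HepG2 cells, total RNA was reverse-transcribed and reporter sequences PCR-amplified, labelled and run on capillary electrophoresis. Reporters sit under cis-regulatory promoters sensing endogenous factors.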

A short description of assay [4]: ATG_M_19_CIS: Attagene CIS-FACTORIAL HepG2 Assay for M19 Transcription Factor (Internal Marker) (AID 2282939). The note with it: HepG2 Attagene CIS-FACTORIAL M19 internal marker reporter; actives raise or lower the signal. The method, boiled down:
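Signals come from fluorescence of labelled reporter-specific PCR fragments resolved by capillary electrophoresis, following 24 h treatment of HepG2 cells transfected with cis-promoter reporter units; activity was fitted in both directions relative to DMSO.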

The nature of assay [5]: ATG_Ets_CIS: Attagene CIS-FACTORIAL HepG2 Assay for human Erythroblast Transformation Specific (ETS) (AID 2282941). The conditions noted are these: HepG2 ETS cis-reporter transcription, actives raise or lower the signal. The method, boiled down:
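RT-PCR/capillary electrophoresis fluorescence read-out of reporter mRNA; HepG2 transient multi-reporter transfection; 24 h compound exposure; gain or loss of signal fitted bidirectionally relative to DMSO.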

For assay [6], the target named is Hepatocyte nuclear factor 3-beta (Homo sapiens) (UniProt Q9Y261). Description: ATG_FoxA2_CIS: Attagene CIS-FACTORIAL HepG2 Assay for human Forkhead box A2 (FOXA2) (AID 2282942). The note with it: HepG2 cis-reporter transcription factor activity, 24 h; actives raise or lower the signal. The method, boiled down:
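24 h dosing of HepG2 bearing cis-reporter constructs; mRNA readout by RT-PCR/CE fluorescence; bidirectional fit, DMSO baseline.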

The nature of assay [7]: ATG_FoxO_CIS: Attagene CIS-FACTORIAL HepG2 Assay for human Forkhead box O (FoxO) (AID 2282943). The conditions noted are these: HepG2 Attagene cis-reporter, FoxO element, mRNA; actives raise or lower the signal. A digest of the protocol:
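Read-out: fluorescence of 6-FAM-labelled reporter cDNA fragments resolved by capillary electrophoresis. Transiently transfected HepG2 cells were dosed for 24 h; activity fitted in both directions relative to DMSO controls.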

A short description of assay [8]: ATG_GATA_CIS: Attagene CIS-FACTORIAL HepG2 Assay for human GATA Binding Protein (AID 2282944). The note with it: HepG2 GATA cis-element reporter, Attagene multiplex mRNA; actives raise or lower the signal. A digest of the protocol: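 After transfecting HepG2 cells with multiple cis-regulated reporter units, chemicals are dosed for 24 h; isolated RNA undergoes RT-PCR and fluorescent labeling before capillary electrophoresis, with activity expressed against DMSO.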

Assay [9] in a line: ATG_GLI_CIS: Attagene CIS-FACTORIAL HepG2 Assay for human Zinc Finger Protein GLI1 (AID 2282945). The note with it: HepG2, Attagene cis-factorial reporter mRNA, GLI element; actives raise or lower the signal. A digest of the protocol:
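Transiently transfected HepG2 cells report endogenous transcription factor activity via cis-element-driven reporter units. After 24 h compound exposure, reporter mRNA was measured by RT-PCR with capillary electrophoresis; bidirectional fitting against DMSO baseline.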

Assay [10] is described as follows: ATG_GRE_CIS: Attagene CIS-FACTORIAL HepG2 Assay for human Glucocorticoid Response Elements (GRE) (AID 2282947). The note with it: HepG2 GRE cis-reporter, Attagene multiplex mRNA; actives raise or lower the signal. A digest of the protocol:
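Fluorescence intensity of reporter-specific cDNA fragments, separated by capillary electrophoresis, provides the signal. Constructs carry cis-regulating promoters in transiently transfected HepG2 liver cells; 24 h incubation; fitting is bidirectional against DMSO.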

Assay [11] can be described thus: ATG_ISRE_CIS: Attagene CIS-FACTORIAL HepG2 Assay for human Interferon Regulatory Factor 1 (IRF1) binding to an Interferon-Stimulated Response Element (ISRE) (AID 2282948). The conditions noted are these: HepG2 ISRE cis-reporter (Attagene), mRNA transcription readout; actives raise or lower the signal. A digest of the protocol:
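Read-out: fluorescent RT-PCR products resolved by capillary electrophoresis, reporting endogenous transcription factor activity via ISRE-driven reporter mRNA in transfected HepG2 cells dosed for 24 h; gain or loss fitted relative to DMSO.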

A short description of assay [12]: ATG_M_32_CIS: Attagene CIS-FACTORIAL HepG2 Assay for M32 Transcription Factor (Internal Marker) (AID 2282949).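 Note: background control marker of the multiplexed CIS panel rather than a real target.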 The conditions noted are these: HepG2 Attagene cis-factorial M32 reporter, mRNA; actives raise or lower the signal. A digest of the protocol:
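HepG2 transfectants (cis-regulated reporter transcription units) dosed 24 h. Reporter mRNA by RT-PCR plus CE, analysed as gain or loss relative to DMSO.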

Assay [13] is described as follows: ATG_M_06_CIS: Attagene CIS-FACTORIAL HepG2 Assay for M06 Transcription Factor (Internal Marker) (AID 2282950). The note with it: HepG2 Attagene CIS-FACTORIAL M06 internal marker reporter; actives raise or lower the signal. The method, boiled down: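 HepG2 liver cells, 24 h exposure. Reporter transcripts from transfected cis-element constructs quantified by RT-PCR/capillary electrophoresis fluorescence. Bidirectional curve fit against DMSO.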

Assay [14] deals with Hypoxia-inducible factor 1-alpha (Homo sapiens) (UniProt Q16665). As to the kind of experiment: ATG_HIF1a_CIS: Attagene CIS-FACTORIAL HepG2 Assay for human Hypoxia Inducible Factor 1 (HIF1A) (AID 2282951). The note with it: HepG2 Attagene cis-factorial HIF1a reporter transcription; actives raise or lower the signal. The method, boiled down:
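After 24 h chemical exposure of reporter-transfected HepG2 cells, reporter cDNA was PCR-amplified, labelled by 6-FAM primer extension (2 min 95 C, 20 s 68 C, 10 min 72 C), HpaI-cut (2 h, 37 C) and analysed by CE.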

Assay [15] has as its target Hepatocyte nuclear factor 6 (Homo sapiens) (UniProt Q9UBC0). As to the kind of experiment: ATG_HNF6_CIS: Attagene CIS-FACTORIAL HepG2 Assay for human Hepatocyte Nuclear Factor 6 (HNF6) (AID 2282952). The note with it: HepG2 Attagene cis-factorial HNF6 reporter transcription; actives raise or lower the signal. The method, boiled down:
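Endogenous factor activity read in transiently transfected HepG2 via promoter-regulated reporter transcripts. RNA harvested 24 h post-dosing, reverse-transcribed, PCR-amplified, FAM-labelled, HpaI-digested and resolved by capillary electrophoresis; fitted in both directions against DMSO.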

Assay [16] concerns the target Heat shock factor protein 1 (Homo sapiens) (UniProt Q00613). Description: ATG_HSE_CIS: Attagene CIS-FACTORIAL HepG2 Assay for human Heat Shock Transcription Factor 1 (HSE) (AID 2282953). The conditions noted are these: HepG2 HSE cis-reporter, Attagene RNA transcription; actives raise or lower the signal. A digest of the protocol:
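Endogenous transcription factor activity captured via cis-promoter reporter units transfected into HepG2; treatment lasted 24 h. Fluorescence intensity of reporter fragments analysed with bidirectional curve fitting, DMSO baseline.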

Assay [17] is described as follows: ATG_MRE_CIS: Attagene CIS-FACTORIAL HepG2 Assay for human Metal Responsive Element (MRE) (AID 2282954). The conditions noted are these: HepG2 MRE cis-reporter transcription, Attagene multiplex; actives raise or lower the signal. A digest of the protocol:
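Measured here is mRNA induction from an MRE cis-element reporter in HepG2 after 24 h, quantified by fluorescence of labelled RT-PCR products on capillary electrophoresis; gain- and loss-of-signal fits use DMSO as baseline.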

Assay [18] in a line: ATG_PBREM_CIS: Attagene CIS-FACTORIAL HepG2 Assay for human Phenobarbital-responsive Enhancer Module (PBREM) (AID 2282955). The conditions noted are these: HepG2 PBREM cis-reporter, Attagene multiplexed transcription; actives raise or lower the signal. A digest of the protocol:
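Measures endogenous factor action on a phenobarbital-responsive enhancer module. HepG2 transiently carrying cis reporters, 24 h treatment, mRNA read-out by RT-PCR plus capillary electrophoresis.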

The source made the active and inactive calls. Rule for the calls: active = hit-call score of the fitted dose curve at least 0.9, where 1 is the maximum; inactive = score below 0.9.

Heat shock factor protein 1 (Homo sapiens), sequence (Q00613 whole entry, looked up, the tested form may be a part): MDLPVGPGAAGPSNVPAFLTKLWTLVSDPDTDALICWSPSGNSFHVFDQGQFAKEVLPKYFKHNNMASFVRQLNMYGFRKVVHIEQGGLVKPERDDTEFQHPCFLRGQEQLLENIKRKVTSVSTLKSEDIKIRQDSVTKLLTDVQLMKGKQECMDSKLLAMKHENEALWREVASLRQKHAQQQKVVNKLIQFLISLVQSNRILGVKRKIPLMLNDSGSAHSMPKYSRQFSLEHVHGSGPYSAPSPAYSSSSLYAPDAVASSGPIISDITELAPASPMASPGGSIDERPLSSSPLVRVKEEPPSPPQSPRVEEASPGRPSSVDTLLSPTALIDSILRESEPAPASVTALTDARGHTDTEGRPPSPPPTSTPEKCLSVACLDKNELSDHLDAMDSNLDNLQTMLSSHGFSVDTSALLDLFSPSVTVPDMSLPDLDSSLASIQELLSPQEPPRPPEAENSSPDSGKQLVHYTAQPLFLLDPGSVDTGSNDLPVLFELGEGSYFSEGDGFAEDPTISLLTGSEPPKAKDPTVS
Hepatocyte nuclear factor 6 (Homo sapiens), sequence (Q9UBC0 whole entry, looked up): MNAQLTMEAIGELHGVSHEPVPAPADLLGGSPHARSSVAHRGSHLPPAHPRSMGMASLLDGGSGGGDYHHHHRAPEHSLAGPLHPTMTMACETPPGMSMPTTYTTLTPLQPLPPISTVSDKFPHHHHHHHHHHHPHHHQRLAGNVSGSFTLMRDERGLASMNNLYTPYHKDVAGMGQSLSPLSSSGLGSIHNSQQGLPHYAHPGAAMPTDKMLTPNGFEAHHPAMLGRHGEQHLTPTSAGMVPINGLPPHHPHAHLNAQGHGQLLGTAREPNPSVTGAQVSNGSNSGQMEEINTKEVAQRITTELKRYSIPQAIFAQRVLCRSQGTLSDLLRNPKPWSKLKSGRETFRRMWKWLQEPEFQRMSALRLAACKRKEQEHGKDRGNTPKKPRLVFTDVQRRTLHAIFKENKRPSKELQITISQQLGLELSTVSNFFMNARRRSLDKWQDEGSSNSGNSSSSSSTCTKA
Hepatocyte nuclear factor 3-beta (Homo sapiens), sequence (Q9Y261 whole entry, looked up): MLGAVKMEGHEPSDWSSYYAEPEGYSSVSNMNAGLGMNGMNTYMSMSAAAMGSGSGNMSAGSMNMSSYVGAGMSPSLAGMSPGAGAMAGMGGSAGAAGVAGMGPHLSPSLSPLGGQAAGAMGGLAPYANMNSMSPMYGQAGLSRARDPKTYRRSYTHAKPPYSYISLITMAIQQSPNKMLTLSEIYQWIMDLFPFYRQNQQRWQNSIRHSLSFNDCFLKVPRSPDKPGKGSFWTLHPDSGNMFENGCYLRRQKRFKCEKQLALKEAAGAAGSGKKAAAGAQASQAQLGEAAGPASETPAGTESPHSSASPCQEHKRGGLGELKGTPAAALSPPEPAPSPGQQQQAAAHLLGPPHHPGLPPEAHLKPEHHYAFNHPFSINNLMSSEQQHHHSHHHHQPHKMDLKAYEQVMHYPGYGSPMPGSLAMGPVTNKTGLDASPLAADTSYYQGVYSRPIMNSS
Hypoxia-inducible factor 1-alpha (Homo sapiens), sequence (Q16665 whole entry, looked up): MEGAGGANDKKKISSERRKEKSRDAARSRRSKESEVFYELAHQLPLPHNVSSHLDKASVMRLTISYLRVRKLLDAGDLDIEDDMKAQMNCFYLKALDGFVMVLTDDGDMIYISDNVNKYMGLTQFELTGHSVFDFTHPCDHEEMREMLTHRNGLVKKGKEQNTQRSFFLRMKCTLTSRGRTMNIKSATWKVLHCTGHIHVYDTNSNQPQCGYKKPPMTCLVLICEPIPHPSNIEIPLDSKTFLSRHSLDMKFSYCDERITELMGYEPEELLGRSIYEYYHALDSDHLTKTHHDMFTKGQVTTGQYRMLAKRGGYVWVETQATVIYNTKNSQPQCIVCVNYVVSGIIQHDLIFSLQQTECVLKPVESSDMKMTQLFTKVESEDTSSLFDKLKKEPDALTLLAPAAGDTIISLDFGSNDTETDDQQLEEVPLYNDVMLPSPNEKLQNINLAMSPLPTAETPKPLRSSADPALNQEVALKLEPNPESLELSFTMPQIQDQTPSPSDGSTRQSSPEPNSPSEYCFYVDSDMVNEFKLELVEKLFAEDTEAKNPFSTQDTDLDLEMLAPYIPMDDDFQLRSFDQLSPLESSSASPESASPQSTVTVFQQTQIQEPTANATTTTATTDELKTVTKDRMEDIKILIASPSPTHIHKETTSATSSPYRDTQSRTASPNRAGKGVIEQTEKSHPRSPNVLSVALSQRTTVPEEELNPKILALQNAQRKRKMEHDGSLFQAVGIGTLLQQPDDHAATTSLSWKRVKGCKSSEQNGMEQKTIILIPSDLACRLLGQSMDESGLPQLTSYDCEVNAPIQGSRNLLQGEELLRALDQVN

For `CCC(=O)OCc1ccccc1`, the outcome in assay [1], in [2], in assay [3], in [4], in assay [5] and in assay [6] was inactive. In addition, the call in [7], in [8], in assay [9], in assay [10], in [11] and in assay [12] was inactive. Moreover, the molecule was called inactive in [13], in assay [14], in assay [15], in assay [16] and in assay [17].

Turning to `C=C(C)C1CCC(C)CC1O` (centres undefined), the result in [1], in assay [2], in [3], in assay [4], in [5] and in assay [6] was inactive. The result in assay [7], in [8], in assay [9], in assay [11], in assay [12] and in assay [13] was inactive. Besides, the molecule was classed as inactive in assay [14], in assay [15], in assay [16] and in [17].

Regarding `O=C[C@@H](O)[C@H](O)[C@H](O)CO`, the outcome in assay [1], in [2], in assay [3], in assay [4], in assay [5] and in assay [6] was inactive. For the same molecule, the call in assay [7], in assay [8], in assay [9], in assay [11], in [12] and in assay [13] was inactive. Further, the molecule was called inactive in assay [14], in assay [15], in [16], in [17] and in [18].

As to `CCC(=O)OCCC(C)CCC=C(C)C` (centres undefined), the outcome in [1], in assay [2], in assay [3], in [4], in assay [5] and in assay [6] was inactive. In addition, the outcome in [7], in assay [8], in assay [9], in assay [11], in assay [12] and in assay [13] was inactive. The result in assay [14], in assay [15], in [16], in assay [17] and in assay [18] was inactive.

Consider `CC(C)C[C@H]1C(=O)N2CCC[C@H]2[C@]2(O)O[C@](NC(=O)[C@@H]3C=C4c5cccc6[nH]c(Br)c(c56)C[C@H]4N(C)C3)(C(C)C)C(=O)N12`, for which the result in [1], in [2], in assay [4], in assay [5], in [6] and in assay [7] was inactive. In addition, the molecule was classed as inactive in assay [8], in assay [9], in assay [10], in [12], in [15] and in [16]. In addition, the AC50 was 1650 nM (active) in assay [3], 3760 nM (active) in assay [11], 2160 nM (active) in assay [17] and 744 nM (active) in [18].

In the case of `CCOc1ccccc1OCC`, the result in assay [1], in assay [2], in assay [3], in [4], in assay [5] and in assay [6] was inactive. In addition, the result in assay [7], in [8], in assay [9], in assay [10], in assay [11] and in assay [12] was inactive. The result in assay [13], in [14], in assay [15], in assay [16] and in [17] was inactive.

On to `CCC(C)CCCC(C)(C)O` (centres undefined), for which the outcome in assay [1], in [2], in [3], in assay [4], in assay [5] and in [6] was inactive. For the same molecule, the outcome in assay [7], in [8], in [9], in assay [10], in assay [11] and in [12] was inactive. Also, the result in assay [13], in [14], in [15], in [16] and in assay [17] was inactive.

Turning to `COc1ccc(NC(=O)CC(C)=O)cc1`, the outcome in assay [1], in [2], in assay [3], in [4], in [5] and in assay [6] was inactive. The molecule was called inactive in assay [7], in assay [8], in assay [9], in [11], in [12] and in assay [13]. In addition, the molecule was called inactive in [14], in assay [15], in assay [16], in assay [17] and in [18].

For the molecule `CCOC(=O)c1ccccc1OC`, the outcome in [1], in assay [2], in [3], in [4], in assay [5] and in assay [6] was inactive. The outcome in [7], in [9], in assay [11], in [12], in assay [13] and in [15] was inactive. For the same molecule, the molecule was classed as inactive in assay [16], in assay [17] and in assay [18].
